# In the OligoGym collection:
# Target: TC2N
# Test: pooled miR-30 sensor sort-seq; sequence = guide strand
# Details: shRNA
# Note: reference of the scale not given here.
row,Sequence,sensor-assay potency score (higher = more potent)
1,TTATAAATCAACTCTCCCGAGC,-0.579
2,TTACTGTCTGTGTCTCTTGTTG,-0.31
3,TTAAATCACAAACCGATCCATA,-0.989
4,TTACTGTCTTCACTTATCCAAA,-1.52
5,TAGCATTTTGACTATTTGGGAC,-0.206
6,TGAACTGGAAAGTTCTACCTTT,0.507
7,TTTAATAGCAAATACAAACGTT,-0.37
8,TTAATAGCAAATACAAACGTTT,-0.542
9,TTACTGTCTCTTTCCACTGGTT,-0.545
10,TAAAACTGTGATCCAGATCTGT,-0.0159
11,TTGAAGAAGAACTACTGGGTAC,-0.298

# Target: TCEA3
# Test: as above
# Details: shRNA
row,Sequence,sensor-assay potency score (higher = more potent)
1,TTCTTCTTGCATTTGCTGCACT,-0.468
2,TCTGATGCCATCTTGTCACAGT,-0.177
3,ATTAACAGCAACTCCAATCCTG,0.388
4,TTCCGGTACTTCATGTCCGTGC,0.146
5,ATAGGTGCAGTTCTTCTTCTTG,-0.625
6,TTCTTCTTCTTGCATTTGCTGC,-0.856
7,TTGGTAGATATGATCTTCGATT,-0.766
8,TCGATTTCTGATGCCATCTTGT,-0.388
9,TCTTGTCACAGTTGACTCCATA,-0.75
10,TACTTCATGTCCGTGCTCTTGA,0.446
11,TTGAGGTTGCTTATGCGGCTGC,-0.208
12,TTAACAGCAACTCCAATCCTGG,-0.797

# Target: TCEAL1
# Test: as above
# Details: shRNA
row,Sequence,sensor-assay potency score (higher = more potent)
1,TGTATCATCTCCTCATTGCTTA,0.297
2,AAAGCTTCCTTCTTCAAGCTTA,0.373
3,TCATCTCTTCTAGCTCATCTGC,-1.12
4,ATTATCATCAGTTTGTTTCTTA,0.834
5,TTACTCTTTTCATCTCTTCTAG,-0.0336
6,TAAATTGCGGGCGAGAACGAGC,-1.13
7,TTCTAGCTCATCTGCTGCCTGT,-0.542
8,TTATGTTTTCCTACTCCACAAG,-1.15
9,TTTGTTTCTTACTCTTTTCATC,-1.09
10,TTCGGGAGAGTGCTCCACCGGA,-1.49
11,ATCAGTTTGTTTCTTACTCTTT,-0.801
12,TTTTCATCTCTTCTAGCTCATC,-1.39

# Target: TCEANC2
# Test: as above
# Details: shRNA
row,Sequence,sensor-assay potency score (higher = more potent)
1,TAGAAGGTCTATTTGAATGTTT,-0.0592
2,TTACGCATCTTGTTCACAGTGT,0.769
3,TTGATTTTAACACTTCCCTGGA,0.232
4,TACAACCACAACTCTCTTCAGA,-0.694
5,TTCACAGTGTGACCTATCCTTG,-0.944
